p53 reactivation: restores transcriptional activity of mutant p53; H1299 p53-A138V BP100-luciferase reporter, luminescence, 24 h; AID 504706; 320,000 compounds, 0.063% hits; Potency, µM (doses to about 92.2 µM), for inactives: top-dose activity change, positive = activation, hits mostly activators; also: % of control where 0% means no effect; nearly all actives have a fitted effect of over 45% in size
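H1299 (p53-null), stable ts p53-A138V + BP100-Luc; 1000 cells/well, Opti-MEM/10% FBS; cpd 4 pt, 1:5; 24 h, 37 deg C, 5% CO2; detection reagent 10 min RT; luminescence.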
NPC1 prom act: activators of NPC1 promoter. Huh7 NPC1 promoter luciferase reporter, 24 h. Potency, µM (series often up to 9.22 µM), for the others: top-dose activation, most hits filed as activators. 320,000 compounds, 2.4% hits. AID 485313; also: % of control where 0% means no effect; nearly all actives have a fitted effect of over 60% in size
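Stable NPC1-promoter luciferase Huh7 line; cpd (DMSO) 24 h, 37 °C, 5% CO2; Amplite luciferase reagent 10 min RT; luminescence readout. qHTS format.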
Rab9 prom act: Rab9 promoter activation | 320,000 compounds, 2.8% hits | Huh7 Rab9 promoter-luciferase reporter, luminescence, 24 h | Potency, µM (doses to about 9.22 µM), for inactives: top-dose activation, negative = inhibition, usual class: activators | AID 485297; also: % of control where 0% means no effect; nearly all actives have a fitted effect of over 60% in size
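Rab9 promoter-driven luciferase in stably transfected Huh7 cells; 1500 cells/well rested 2 h, exposed to compound in DMSO for 24 h at 37 °C, 5% CO2. Luminescence read 10 min after adding luciferase reagent at ambient temperature.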
SMN2 splice up: SMN2 splice variant enhancement. 210,000 compounds, 2.8% hits. HEK293 SMN2-luciferase splicing reporter, luminescence, 30-36 h. Potency, µM (series often up to 46.1 µM), for the others: at the top dose activity change, positive = activation, actives largely listed as activators; also: % of control where 0% means no effect; nearly all actives have a fitted effect of over 55% in size
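HEK293 cells carry an SMN2 […]–luciferase reporter in which exon 7 inclusion puts luciferase in frame. Cells were plated 10-12 h before compound addition, then incubated 30-36 h at 37C. ONE-Glo luminescence was read; sodium butyrate at 4.5 mM final served as control.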
FLuc modulator: counter-screen for miR-21 project: firefly luciferase inhibitors or activators; purified FLuc, Km substrates, luminescence inhibition; Potency, µM (top dose mostly 57.5 µM), for inactives: top-dose activity change, negative = inhibition, most hits filed as inhibitors; 360,000 compounds, 6.9% hits; AID 588342;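 also: plate controls were vehicle for no effect and reference inhibitor for full effect; nearly all actives have a fitted effect of over 55% in size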
Target sequence (P08659 whole entry, looked up): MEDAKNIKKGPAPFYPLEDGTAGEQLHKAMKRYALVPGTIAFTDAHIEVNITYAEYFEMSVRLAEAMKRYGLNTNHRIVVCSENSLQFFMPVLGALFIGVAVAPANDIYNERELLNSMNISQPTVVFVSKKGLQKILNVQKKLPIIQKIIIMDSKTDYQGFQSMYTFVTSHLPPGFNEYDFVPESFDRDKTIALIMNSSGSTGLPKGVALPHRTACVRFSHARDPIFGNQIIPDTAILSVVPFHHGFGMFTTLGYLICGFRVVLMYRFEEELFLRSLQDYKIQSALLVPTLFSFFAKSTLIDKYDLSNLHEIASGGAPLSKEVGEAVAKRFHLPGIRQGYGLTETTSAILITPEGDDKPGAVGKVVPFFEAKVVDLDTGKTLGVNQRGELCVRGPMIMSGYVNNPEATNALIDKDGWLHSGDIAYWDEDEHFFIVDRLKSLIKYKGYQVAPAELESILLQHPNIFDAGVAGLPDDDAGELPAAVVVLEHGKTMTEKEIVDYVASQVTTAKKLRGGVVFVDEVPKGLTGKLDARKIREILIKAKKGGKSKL
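Biochemical qHTS of compounds, final roughly 60 µM downward over six points, against 10 nM purified firefly luciferase using Km concentrations of substrates (10 uM D-luciferin, 10 uM ATP) in Tris acetate pH 7.5 buffer; luminescence output.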
ELG1 genotoxic: genotoxicity induction in ELG1-luciferase HEK293T cells; HEK293T ELG1-luciferase reporter, luminescence, 16 h; Potency, µM (titrated, usually from 46 µM), inactives show top-dose activity change, positive = activation, usual class: activators; 330,000 compounds, 1.3% hits; also: % of control where 0% means no effect; nearly all actives have a fitted effect of over 60% in size
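Screening used a luciferase reporter fused to human ELG1 in HEK293T cells. Luminescence was read on a CCD plate imager after 16 hr exposure and 30 min ONE-Glo incubation.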
An asterisk follows results filed as active; [ ] = dose if it differs, or a comment. Sampled rows, rich in hits. Any-hit rate of the full collection: about 7.3%. Calls follow the shape of the dose curve; as a rule, active = well fitted curve in the direction sought with a large enough effect; inconclusive = small, poorly fitted or top-dose-only effect, or another doubt; inactive = no such curve, though single readings can be large; an effect the other way counts as inactive or inconclusive. Potency is read from the fitted curve at half-maximal effect.

`Cc1cccc(NC(=O)c2ccccc2NC(=O)C2CCCCC2)c1C` gave p53 reactivation -10.1%, NPC1 prom act 1.8%, Rab9 prom act -2.5%, SMN2 splice up -1.2%, FLuc modulator 16.9µM* and ELG1 genotoxic inconclusive.
Screening Cc1cc2ncn(/N=C/c3ccc(-c4ccccc4)o3)c2cc1C returned p53 reactivation -8.1%, NPC1 prom act -1.7%, Rab9 prom act 7.6%, SMN2 splice up 16.4%, FLuc modulator 23.9µM* and ELG1 genotoxic -3.9%.
`Cc1nccc2[nH]c(=O)c(C(=O)NC3CCCCC3C)cc12` (stereo not drawn) gave p53 reactivation 11.3%, NPC1 prom act -1.4%, Rab9 prom act 12.9%, SMN2 splice up 12.6µM*, FLuc modulator 0.7% and ELG1 genotoxic 18.4%.
`CC(=O)O[C@H]1CC[C@]2(C)C(=CC[C@H]3[C@H]4C[C@H]5O[C@]6(CC[C@H](C)CN6)[C@H](C)[C@@H]5[C@]4(C)CC[C@@H]32)C1` gave SMN2 splice up -1.5%[9.22 µM].
For Cc1cc(C(=O)NC2=NCCS2)cs1 the results were p53 reactivation inconclusive, NPC1 prom act 2.51µM*, Rab9 prom act 1.58µM*, SMN2 splice up 11.2µM*, FLuc modulator 8.49µM* and ELG1 genotoxic 16.4µM*.
Screening CCc1cccc2c(-c3ccccc3)c3c(nc12)OCC3 returned SMN2 splice up -27.0%.
O=C(Oc1ccccc1)N1CCC2(CC1)CN(c1ccncc1)C2 was read as SMN2 splice up -45.2%.
`CC(=O)OCC(=O)N1N=C(c2ccc3ccccc3c2)CC1c1ccccc1` (stereo not drawn) gave p53 reactivation 4.0%, NPC1 prom act inconclusive, Rab9 prom act 3.16µM*, SMN2 splice up 22.2%, FLuc modulator -11.5% and ELG1 genotoxic 8.3%.
Cc1cc(C)c2oc(-c3cccc(NC(=O)c4ccco4)c3)nc2c1 was read as SMN2 splice up 5.3% and FLuc modulator 2.69µM*.
For O=C(NCCc1ccc(F)cc1)c1cccs1 the results were p53 reactivation inconclusive, NPC1 prom act 2.82µM*, Rab9 prom act 2.51µM*, SMN2 splice up 15.8µM*, FLuc modulator 12µM* and ELG1 genotoxic inconclusive.
For c1ccc(CN2CCC3(CC2)SSC2(CCN(Cc4ccccc4)CC2)SS3)cc1 the results were SMN2 splice up -2.9%[9.22 µM].
Screening Cc1csc2nc(CSc3ccc(Cl)cc3)cn12 returned p53 reactivation inconclusive, NPC1 prom act 2.51µM*, Rab9 prom act 2.51µM*, SMN2 splice up 5.01µM*, FLuc modulator 5.36µM* and ELG1 genotoxic inconclusive.
For CCN(c1ccc(C)cc1C)S(=O)(=O)c1nnc(NC(=O)c2ccccc2OC)s1 the results were FLuc modulator 5.4%.
For COc1ccc2nc(-c3ccccc3)cc(C(=O)N3CCC3)c2c1 the results were p53 reactivation -9.9%, NPC1 prom act -1.4%, Rab9 prom act 1.2%, FLuc modulator inconclusive and ELG1 genotoxic -4.1%.
Screening CNc1ncc(C(=O)c2ccc(Br)cc2)s1 returned p53 reactivation 21.4%, NPC1 prom act 2.82µM*, Rab9 prom act 2µM*, SMN2 splice up 15.8µM*, FLuc modulator 12µM* and ELG1 genotoxic inconclusive.
Screening Cn1nc(-c2ccccc2)nc1-c1ccccc1 returned p53 reactivation inconclusive, NPC1 prom act inconclusive, Rab9 prom act inconclusive, FLuc modulator 21.3µM* and ELG1 genotoxic 12.5%.
Screening Cc1cc(C)c2c(N)c(C(=O)Nc3cccc(C)c3C)sc2n1 returned p53 reactivation 20.7%, NPC1 prom act -6.3%, Rab9 prom act -2.9%, FLuc modulator 0.1% and ELG1 genotoxic 5.2%.
Screening COc1ccc(Nc2nc(C)c3ccccc3n2)cc1 returned p53 reactivation inconclusive, NPC1 prom act inconclusive, Rab9 prom act 2.51µM*, SMN2 splice up 35.5µM*, FLuc modulator -4.7%[2.3 µM] and ELG1 genotoxic inconclusive.
`Cc1c(C(=O)N2CCCC2)oc2c1-c1nn(CC(=O)NCc3cccc(Br)c3)cc1CC2` gave FLuc modulator -17.9%.
CN(C)c1ccc(/C=C(\NC(=O)c2ccccc2)C(=O)NCc2ccncc2)cc1 was read as p53 reactivation -1.8%, NPC1 prom act 0.6%, Rab9 prom act 4.8%, FLuc modulator inconclusive and ELG1 genotoxic -15.5%.
Screening COc1ccc(C)cc1Nc1nc(-c2c[nH]c3ccccc23)cs1 returned p53 reactivation 0.8%, NPC1 prom act 0.1%, Rab9 prom act 1.3%, SMN2 splice up -9.5%, FLuc modulator inconclusive and ELG1 genotoxic 1.6%.
CCCOc1ccccc1/C=C(\C#N)C(=O)Nc1cccc(C)n1 was read as p53 reactivation -3.3%, NPC1 prom act -3.1%, Rab9 prom act -1.0%, FLuc modulator 10.7µM* and ELG1 genotoxic 5.3%.
O=c1sc2ccccc2n1COc1ccc(Cl)cc1 was read as p53 reactivation 28.5%, NPC1 prom act 27.5%, Rab9 prom act inconclusive, SMN2 splice up -20.7%, FLuc modulator 19µM* and ELG1 genotoxic inconclusive.
For CC(/C=N/NC(=O)c1ccncc1)=C\c1ccccc1 the results were p53 reactivation 4.7%, NPC1 prom act 19.5%, Rab9 prom act -2.5%, SMN2 splice up -6.9%, FLuc modulator 7.57µM* and ELG1 genotoxic 5.5%.
`Cc1c(C(C)(C(=O)O)c2c(C)n(C)c3ccccc23)c2ccccc2n1C` gave p53 reactivation -0.2%, NPC1 prom act -2.7%, Rab9 prom act -2.6%, FLuc modulator 4.7% and ELG1 genotoxic 0.4%.
For COc1ccc(C(=O)Nc2ccccc2C(=O)N/N=C/c2cccc3ccccc23)cc1 the results were p53 reactivation 11.9%, NPC1 prom act inconclusive, Rab9 prom act inconclusive, SMN2 splice up -59.8%, FLuc modulator 0.0849µM* and ELG1 genotoxic -9.5%.
Screening CCc1nn(CC(=O)NCCC(C)C)c(=O)c2cc3occc3n12 returned SMN2 splice up 1.1% and FLuc modulator -2.9%.
For COc1cccc(C2=NN(C(=O)c3ccco3)C(c3ccco3)C2)c1 (stereo not drawn) the results were p53 reactivation -1.3%, NPC1 prom act 17.9%, Rab9 prom act 9.5%, FLuc modulator 10.7µM* and ELG1 genotoxic 10.2%.
`Cc1ccc(/C=C/C(=O)NC(=S)Nc2ccc(S(=O)(=O)Nc3cc(C)on3)cc2)cc1` gave p53 reactivation 9.7%, NPC1 prom act 0.7%, Rab9 prom act -0.6%, FLuc modulator 9.53µM* and ELG1 genotoxic -3.6%.
